# High-throughput results as filed in PubChem BioAssay.
# TRHR PAM: allosteric enhancers of human TRH receptor. TRHR cells, fluo-8 calcium fluorescence, EC20 TRH enhancement. P34981. enhancement, % at 2 µM. 360,000 compounds, 0.66% hits. AID 493056; in the data active = enhancement above about 30%; also: 0% is about no effect
# Target sequence (P34981 whole entry, looked up): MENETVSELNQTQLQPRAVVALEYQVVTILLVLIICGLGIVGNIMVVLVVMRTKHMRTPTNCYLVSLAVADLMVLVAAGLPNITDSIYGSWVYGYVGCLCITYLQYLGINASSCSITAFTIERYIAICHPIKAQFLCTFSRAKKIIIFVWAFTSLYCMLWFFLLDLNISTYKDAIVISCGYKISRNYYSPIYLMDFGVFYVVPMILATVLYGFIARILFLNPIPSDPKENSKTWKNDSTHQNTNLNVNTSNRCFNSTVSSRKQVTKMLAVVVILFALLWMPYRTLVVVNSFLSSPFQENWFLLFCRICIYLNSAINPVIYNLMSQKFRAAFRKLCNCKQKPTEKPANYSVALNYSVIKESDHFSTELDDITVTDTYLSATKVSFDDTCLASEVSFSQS
#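 Enhancer read-out: after compound pinning and an initial kinetic agonist-mode read, an EC20 of TRH (10 nM final) was injected and fluo-8 calcium signal (Ex 480/Em 530) followed at 1 s/cycle for 100 cycles in TRHR-expressing cells.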
# D1 agonist: activates the human D1 dopamine receptor; P21728; HEK293 T-REx D1 cells, calcium flux, agonist mode; activation, % at 2 µM; 360,000 compounds, 1% hits; also: 0% is about no effect
#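 Inducible HEK293 T-REx D1 cells, force-coupled to calcium signalling, were plated at 4000 cells/well with tetracycline and held overnight at 30 C. After no-wash calcium dye loading, compound-evoked calcium rise over 180 s flagged agonists.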
# D1 antagonist: human D1 dopamine receptor antagonism. P21728. HEK293 TREx D1 cells, calcium flux, dopamine EC80; stronger effect = lower value. activity change, negative = inhibition, % at 10 µM. 360,000 compounds, 3.2% hits; in the data active = activity change below about -30%; also: % is scaled to controls: 0 for no effect and ±100 for the full control effect
#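 Allosteric or orthosteric antagonism assessed as attenuation of the calcium response to EC80 dopamine, added 180 s after compound, in induced HEK293 Trex D1 cells loaded with no-wash calcium dye.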
# D1 PAM: enhances dopamine response at the human D1 receptor | P21728 | HEK293 TREx D1 cells, calcium flux, dopamine EC20 potentiation | potentiation, % at 10 µM | 360,000 compounds, 0.036% hits | AID 504651; in the data active = potentiation above about 30%; also: 0% is about no effect
# TRHR agonist: TRH receptor (human) agonism; 360,000 compounds, 0.18% hits; activation, % at 2 µM; TRHR cells, calcium flux fluo-8, FDSS agonist mode; also: 0% is about no effect
#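 TRHR-expressing cells, plated overnight in medium with 10% serum, were loaded with fluo-8 calcium dye at room temperature. After a 10 s baseline, library compound was pin-added and calcium release was recorded kinetically (ex 480/em 530) as agonist response.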
# The depositor's hits bear a star; . = no result given. Most compounds without a hit are left out; they make up all but 4.7% or so of the library. Rule as the data show it, unless noted: active = activation above about 30%; inactive = the rest.
SMILES,TRHR PAM,D1 agonist,D1 antagonist,D1 PAM,TRHR agonist
COc1ccc(-c2n[nH]c3c2cnc2ccc(F)cc23)cc1,1,0,-3,2,1
CC(=O)Nc1cc2ccccc2oc1=O,-6,-1,15,1,0
Cc1ccc2c(=O)cc(C(=O)Nc3c(C(=O)c4ccccc4)oc4ccccc34)oc2c1C,-2,-1,-3,-1,0
CC(=O)c1c(N=CN(C)C)nc(C)nc1-c1ccccc1,7,0,17,-3,0
O=C(Nc1ccccc1C(F)(F)F)NC1CCCCC1,3,4,-7,-2,0
Cc1ccc(C)c(NC(=O)C2CCCN(S(=O)(=O)c3cccc4nsnc34)C2)c1 (configuration not stated),-6,-1,-1,1,0
O=C(NCc1ccc2c(c1)OCO2)c1cccc(S(=O)(=O)N2CCCC2)c1,-1,0,8,-2,0
O=C(c1cccc(Cl)c1)C1CCCN(S(=O)(=O)c2ccccc2)C1 (configuration not stated),-1,0,-54*,-3,-1
COc1ccc(-c2cc(-c3ccc(Cl)cc3)n[nH]2)c(O)c1,-5,1,-34*,-6,1
CCC1(c2ccccc2)NC(=O)N(CC(=O)Nc2cc(Cl)ccc2N2CCN(C)CC2)C1=O (configuration not stated),7,8,-38*,-14,1
CCc1ccc(NC(=O)N2CCN(c3nnc(C)c4c(C)n(-c5ccc(Cl)cc5)nc34)CC2)cc1,-2,4,-8,7,0
CCOc1ccc(NC(=O)Nc2cc(C(C)C)c(O)cc2C)cc1,-15,0,-47*,-5,0
C=CCOC(=O)C(C#N)c1nc2ccccc2nc1N1CCN(Cc2ccc3c(c2)OCO3)CC1 (configuration not stated),0,12,-32*,-14,2
COc1nnc(-c2ccc(N3CCOCC3)c(NC(=O)c3ccccc3)c2)c2ccccc12,-8,4,0,5,-1
O=c1c(/C=C(\O)c2ccccc2)nc2ccccc2n1-c1ccccc1,-3,169*,3,4,47*
O=C(COC(=O)c1cccc(S(=O)(=O)N2CCCC2)c1)Nc1ccccc1C(F)(F)F,-9,8,-33*,-3,0
Cn1cccc1/C=N\NC(=O)C1COc2ccc(C(C)(C)C)cc2O1 (configuration not stated),-11,0,-16,0,1
O=C1CN(C(=O)COc2ccc(Cl)cc2Cl)C(c2ccccc2)c2cc(F)ccc2N1 (configuration not stated),6,16,5,-1,2
O=C(C1CCN(S(=O)(=O)c2cnc[nH]2)CC1)N1CCn2c1nc1ccccc12,-3,6,-16,-4,0
O=C(CSc1nnc(CNC(=O)c2c(F)cccc2Cl)o1)Nc1cccc(F)c1,-4,8,-33*,-3,0
CC1(C)C=C(c2ccc(C=O)s2)CC(C)(C)N1,5,2,-3,-2,0
COc1ccc(-c2cc(C(F)(F)F)nc(SCC(=O)NCc3ccc(F)cc3)n2)cc1,8,3,8,0,1
Cc1ccccc1NC(=O)C(=O)NCCCN1CCCC1=O,19,3,6,1,0
O=C(Cn1cnc2c(cnn2-c2ccc(Cl)cc2)c1=O)N1CCN(c2ccccc2)CC1,30,2,-32*,-8,0
COc1cc(C2c3c(oc4ccccc4c3=O)C(=O)N2Cc2ccccc2Cl)ccc1O (configuration not stated),0,0,7,1,0
SMILES,TRHR PAM,D1 agonist,D1 antagonist,D1 PAM,TRHR agonist
COc1cc2c(cc1OC)C(C)N(C(=O)c1cc3c(C)cc(C)cc3[nH]1)CC2 (configuration not stated),1,1,-5,0,-1
NC(=O)CN1C(=O)NC(c2ccccc2)(c2ccccc2)C1=O,1,2,-6,-4,1
CC12CCC(=O)N1C(C(=O)NNC(=O)c1ccccc1Cl)CS2 (configuration not stated),4,1,-52*,-6,0
Cc1ccc(OCC(=O)Nc2ccc(S(=O)(=O)N(C)C3CCN(C)CC3)cc2)c(C)c1,-2,20,-24,-11,1
CC(NC(=O)c1cc(Br)ccc1Cl)c1ccccc1 (configuration not stated),1,0,-46*,-6,0
CCOc1ccc(NC(=O)Nc2ccc3snnc3c2)cc1,2,28,-39*,-4,1
Cc1ccc2c(c1)c1c(c(=O)n(-c3ccccc3C)c(=O)n1CC(=O)c1ccc(Cl)cc1)n2C,2,4,-32*,-2,0
O=C(COn1nnc2ccc(Cl)cc21)NCc1ccccc1,0,1,-34*,-9,0
O=c1n(Cc2ccc([N+](=O)[O-])cc2)c2ccccc2c2nc(-c3ccccc3)nn12,5,2,-20,-4,-1
O=C(NCC1CCN(Cc2cccc(Cl)c2)CC1)Nc1cc(Cl)ccc1Cl,-1,19,12,-1,2
CC(=O)N1N=C(c2ccc(NS(=O)(=O)c3ccccc3)cc2)CC1c1ccco1 (configuration not stated),-4,0,-36*,0,0
Cc1ccc(N2C(=O)N(CC(=O)C(C)(C)C)c3ccccc3S2(=O)=O)cc1C,-1,4,0,-4,1
Cc1ccc(Sc2c(C(=O)Nc3ccc(F)cc3F)c(C(F)(F)F)nn2C)cc1,-4,10,-23,1,0
CC(C)(C)NC(=O)NC(=O)CSc1ccc(S(=O)(=O)N2CCCCC2)cn1,1,8,-39*,5,1
c1cncc(-c2nc(NCCCn3ccnc3)c3ccccc3n2)c1,-6,0,-38*,1,0
Cc1ccc2onc(CC(=O)Nc3cc(F)ccc3F)c2c1,-6,-1,-81*,-3,0
CCc1ccc(NC(=O)Cn2c(=O)n(CCC(=O)N3CCc4ccccc4C3)c(=O)c3ccccc32)cc1,5,-1,-31*,-1,1
COc1cccc(CNC(=O)c2cc(C)nc3ccccc23)c1,10,3,-39*,-6,-1
COc1ccccc1NS(=O)(=O)c1ccc(C(=O)NCC(c2ccccc2OC)N(C)C)cc1 (configuration not stated),3,2,-1,-5,0
CCOC(=O)N1CCN(C(=O)c2noc3c2COc2ccccc2-3)CC1,2,7,-31*,-4,0
COc1ccc(Sc2ncnc3onc(C)c23)cc1,-1,-1,-42*,-3,1
